Reference: PubChem BioAssay AID1159580 (chemical genetic matrix, 2015)
Where “and” joins values, the source holds several entries; their conditions need not be identical. Equal values may be shown once. About 2,000 (36%) of roughly 5,500 compounds were called active. Not shown: some 18% with an inconclusive outcome. Cut-off read from the data, not from the text of the source: active = normalized growth mostly below about 0.91 (no sharp cut-off); inconclusive = no clear call, values can overlap the other calls; inactive = mostly above about 0.92. Some of the results follow.

Assay: chemical genetic growth profiling, strain panel (AID 1159580);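 note: tested at 20 µM; growth read once vehicle control cultures reached saturation at 30 °C; 1 = growth at the plate median or of vehicle wells; lower values mean less growth of the strain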
Settings: S. cerevisiae deletion strains, growth OD

Measured: normalized growth

COc1ccc2[nH]cc(CCNC(C)=O)c2c1
inactive: locus YAL013W, strain DEP1, hits give low values 1.01 | locus YAL021C, strain ccr4, hits give low values 0.977 | locus YAL026C, strain drs2, hits give low values 0.983 | locus YAL030W, strain snc1, hits give low values 0.984 | locus YAL040C, strain CLN3, hits give low values 0.996 | locus YBL061C, strain skt5, hits give low values 0.969 | locus YBR009C, strain hhf1, hits give low values 0.983 | locus YBR021W, strain FUR4, hits give low values 1.01 | locus YBR023C, strain chs3, hits give low values 0.979 | locus YBR171W, strain sec66, hits give low values 0.966 | locus YBR229C, strain ROT2, hits give low values 1.02 | locus YBR231C, strain swc5, hits give low values 0.971 | locus YBR279W, strain paf1, hits give low values 0.978 | locus YCL011C, strain gbp2, hits give low values 0.979 | locus YCL016C, strain dcc1, hits give low values 0.972 | locus YCL029C, strain bik1, hits give low values 1.02 | locus YCL061C, strain MRC1 (second series), hits give low values 1.01 | locus YCL061C, strain MRC1, hits give low values 0.984 | locus YCL069W, strain vba3, hits give low values 0.977 | locus YCR088W, strain abp1, hits give low values 0.968 | locus YDL005C, strain med2, hits give low values 0.959 | locus YDL035C, strain GPR1, hits give low values 1.01 | locus YDL040C, strain nat1, hits give low values 0.971 | locus YDL074C, strain BRE1, hits give low values 1.02 | locus YDL101C, strain DUN1, hits give low values 1.01 | locus YDL134C, strain PPH21, hits give low values 1.01 | locus YDL185W, strain tfp1, hits give low values 1.03 | locus YDL192W, strain arf1, hits give low values 1.03 | locus YDR001C, strain nth1, hits give low values 0.973 | locus YDR069C, strain doa4, hits give low values 0.958 | locus YDR101C, strain arx1, hits give low values 1.02 | locus YDR137W, strain rgp1, hits give low values 0.992 | locus YDR150W, strain NUM1, hits give low values 1 and 1.01 | locus YDR159W, strain sac3, hits give low values 0.943 | locus YDR162C, strain NBP2, hits give low values 1.02 | locus YDR195W, strain ref2 0.959 | locus YDR297W, strain sur2, hits give low values 0.967 | locus YDR318W, strain mcm21, hits give low values 1.02 | locus YDR334W, strain swr1, hits give low values 0.969 | locus YDR335W, strain msn5, hits give low values 0.977 | locus YDR363W, strain ESC2, hits give low values 0.996 | locus YDR388W, hits give low values 1.02 | locus YDR392W, strain spt3, hits give low values 0.958 | locus YDR502C, strain sam2, hits give low values 1.03 | locus YEL003W, strain gim4, hits give low values 0.974 | locus YEL037C, strain rad23, hits give low values 0.966 | locus YEL061C, strain CIN8 (second series), hits give low values 0.972 | locus YEL061C, strain CIN8, hits give low values 1 | locus YER002W, strain NOP16, hits give low values 0.999 | locus YER015W, strain faa2, hits give low values 0.981 | locus YER016W, strain bim1, hits give low values 0.975 | locus YER110C, hits give low values 1.02 | locus YER111C, strain swi4, hits give low values 0.976 | locus YER155C, strain BEM2 (second series), hits give low values 0.971 | locus YER155C, strain BEM2, hits give low values 0.998 | locus YER167W, strain BCK2, hits give low values 1.01 | locus YFR010W, strain ubp6, hits give low values 0.955 | locus YGL078C, strain dbp3, hits give low values 1.02 | locus YGL086W, strain mad1, hits give low values 1.02 | locus YGL167C, strain pmr1, hits give low values 0.96 | locus YGL173C, strain kem1, hits give low values 0.955 | locus YGL227W, strain vid30, hits give low values 0.962 | locus YGL240W, strain doc1, hits give low values 0.963 | locus YGL248W, strain PDE1, hits give low values 1.01 | locus YGL253W, strain hxk2, hits give low values 0.983 | locus YGR078C, strain PAC10, hits give low values 1.02 and 1.01 | locus YGR135W, strain pre9, hits give low values 1.03 | locus YGR229C, strain SMI1, hits give low values 1.01 | locus YGR252W, strain gcn5, hits give low values 1.05 | locus YHR013C, strain ard1, hits give low values 0.968 | locus YHR027C, strain rpn1, hits give low values 0.994 | locus YHR030C, strain SLT2, hits give low values 0.998 and 0.997 | locus YHR079C, strain IRE1 (second series), hits give low values 1.02 | locus YHR079C, strain IRE1, hits give low values 0.998 | locus YHR094C, strain hxt1, hits give low values 1.02 | locus YHR129C, strain ARP1, hits give low values 1 | locus YHR142W, strain chs7, hits give low values 0.964 | locus YHR200W, strain rpn10, hits give low values 1.03 | locus YIL066C, strain RNR3, hits give low values 1.01 | locus YIL073C, strain SPO22, hits give low values 1.08 | locus YIL125W, strain kgd1, hits give low values 1.03 | locus YIR030C, strain dcg1, hits give low values 1.03 | locus YJL092W, strain hpr5, hits give low values 0.974 | locus YJL095W, strain BCK1 (second series), hits give low values 0.971 | locus YJL095W, strain BCK1, hits give low values 1.02 | locus YJL115W, strain asf1, hits give low values 0.969 | locus YJL129C, strain trk1, hits give low values 0.967 | locus YJL134W, strain LCB3, hits give low values 1 | locus YJL154C, strain vps35, hits give low values 0.957 | locus YJL164C, strain tpk1, hits give low values 0.986 | locus YJL166W, strain qcr8, hits give low values 0.979 | locus YJL168C, strain set2, hits give low values 1.03 | locus YJL187C, strain SWE1 (second series), hits give low values 1.01 | locus YJL187C, strain SWE1, hits give low values 0.979 | locus YJR043C, strain POL32, hits give low values 0.994 | locus YJR066W, strain TOR1, hits give low values 0.941
